Screens (PubChem BioAssay)
TCR activator – activates T cell receptor signaling | primary human leukocytes, anti-CD3, IL-2 HTRF, 48 h | Potency, µM (titrated, usually from 9.22 µM), usual class: activators | 330,000 tested, under 10 active | AID 504894
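1) Mix primary human leukocytes, a-CD3 beads and compound. 2) Incubate 48 hr. 3) Add HTRF IL-2 reagents (a-IL-2-K, a-IL-2-d2).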
Nrf2 inh – blocks Nrf2 signaling. A549 ARE-Fluc reporter, luciferase luminescence, 18-24 h. Potency, µM (doses to about 46 µM), hits mostly inhibitors. hit rate 2.1% among 360,000; note: nearly all actives have a fitted effect of over 60% in size
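Nrf2 activity is the BugLite luminescence, read 15 min after reagent at room temperature, following CellTiter-Fluor cytotoxicity readout (30 min, 37C). Compound titrations were applied for 18-24 h to 5000 A549 ARE_Fluc cells/well in 5% FBS OPTI-MEM.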
Nrf2 ARE act – Nrf2 pathway activation | AREc32 ARE-luciferase reporter (MCF7-derived line), luminescence, 24 h | AID 624171 | Potency, µM (titrated, usually from 46.1 µM), most hits filed as activators | hit rate 0.31% among 410,000; note: nearly all actives have a fitted effect of over 65% in size
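Cells of the AREc32 ARE-luciferase line are plated in OPTI-MEM containing 5% FBS and left overnight at 37 deg C. Compounds are pinned in, incubation continues 24 hr, and firefly luciferase signal is then measured.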
A-T KAP1 phos – potential ataxia-telangiectasia treatments restoring KAP-1 phosphorylation; F2112 A-T fibroblasts, KAP-1 phosphorylation AlphaLISA; neocarzinostatin DNA damage 30 min before lysis; Potency, µM (doses to about 57.5 µM), actives largely listed as activators; hit rate 0.19% among 320,000; AID 485349; note: nearly all actives have a fitted effect of over 45% in size
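hTERT-immortalized A-T patient fibroblasts (F2112), 500 cells/well in OPTI-MEM, 1% FBS, got compounds for 60 min, then NCS for 30 min at 37C. Lysates were then assayed for phospho-KAP-1 by AlphaLISA (anti-pKAP1 donor, anti-KAP1 acceptor beads), 6 hr at 25C.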
CCT chaperon mod – changes cytosolic chaperonin activity. purified chaperonin ATPase assay, HTRF ADP detection, 30 min. activity change, % (test concentration not listed), hits read low. hit rate 0.3% among 360,000. AID 651819; in the data active = activity change below about -30%
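ATPase activity: ADP formed was measured by HTRF Transcreener (665/615 nm ratio) after 30 min at 37 deg C with 10 uM ATP. Compounds screened at one 76 uM concentration against 40 or 20 nM TRiC in Tris pH 7.4/KCl/MgCl2/DTT buffer.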
A549 viability – counter-screen for Nrf2 inhibitors: cytotoxicity in A549 cells | AID 504648 | Potency, µM (doses to about 46 µM), usual class: inhibitors | hit rate 0.16% among 390,000 | A549 ARE-Fluc cells, CellTiter-Fluor viability, 18-24 h
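A549 ARE-Fluc cells in 5% FBS OPTI-MEM, 5000 cells/well, rested 2 h then exposed to compounds in concentration-response for 18-24 h at 37 °C. Viability by CellTiter-Fluor fluorescence (Ex 405/Em 525) after 30 min; luciferase luminescence (BugLite, 15 min, RT) read afterwards.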
Hits are given with their value. An excerpt weighted towards active compounds, which were near 2.6% of everything screened. Unless noted, calls come from the whole dose curve; as a rule, active = well fitted curve in the direction sought with a large enough effect; inconclusive = small, poorly fitted or top-dose-only effect, or another doubt; inactive = no such curve, though single readings can be large; an effect the other way counts as inactive or inconclusive.

`Cc1ccc(NS(=O)(=O)c2cc(NC(=O)c3ccc4c(c3)NC(=O)CS4)ccc2Cl)c(C)c1` gave TCR activator inactive, Nrf2 inh 7.3µM, Nrf2 ARE act inactive, A-T KAP1 phos inactive, CCT chaperon mod inactive and A549 viability inconclusive.
`CCOC(=O)c1ccc(N2C(=O)c3n[nH]c(-c4ccco4)c3C2c2cccc(F)c2)cc1` (stereo not given) gave Nrf2 inh 21µM, Nrf2 ARE act inactive and A549 viability inconclusive.
CC[C@]1(C(=O)OC)[C@H]2C(=O)N(Cc3ccccc3)C(=O)[C@H]2[C@H]2CN(C)C(=NC)N21 was read as TCR activator inactive, Nrf2 inh inactive, Nrf2 ARE act inactive, A-T KAP1 phos inactive, CCT chaperon mod inactive and A549 viability inactive.
For COc1cccc(CNc2ncnc3ccc(-c4c(C)noc4C)cc23)c1 the results were TCR activator inactive, Nrf2 inh 11.6µM, Nrf2 ARE act inactive, A-T KAP1 phos inactive and A549 viability inactive.
COc1ccc(-c2cc(C(F)(F)F)n3nc(C(=O)N4CCCCC4)cc3n2)cc1OC was read as TCR activator inactive, Nrf2 inh 26µM, Nrf2 ARE act inactive, A-T KAP1 phos inactive, CCT chaperon mod inactive and A549 viability inactive.
`CC(C)OC(=O)c1c(NC(=O)C2c3ccccc3Oc3ccccc32)sc2c1CCCC2` gave Nrf2 inh inactive, Nrf2 ARE act inactive and A549 viability inactive.
`COc1ccc(-c2cn(CCO)nc2-c2ccc(OC)cc2)cc1` gave TCR activator inactive, Nrf2 inh inactive, Nrf2 ARE act inactive, A-T KAP1 phos inactive, CCT chaperon mod inactive and A549 viability inactive.
For COc1cc(C2C(C#N)=C(N)N(Nc3ccccc3)C3=C2C(=O)CC(C)(C)C3)ccc1OCc1ccccc1 (stereo not given) the results were TCR activator inactive, Nrf2 inh 23µM, Nrf2 ARE act inactive, A-T KAP1 phos inactive, CCT chaperon mod inactive and A549 viability inconclusive.
For COc1ccc(C(=O)Nc2ccc(N3CCOCC3)cc2)cc1S(=O)(=O)N1CCOCC1 the results were TCR activator inactive, Nrf2 inh inactive, Nrf2 ARE act inactive, A-T KAP1 phos inactive, CCT chaperon mod inactive and A549 viability inactive.
`Cc1c([S+](=O)([O-])N2CCN([S+](=O)([O-])c3c(F)cccc3F)CC2)sc2ccc(Cl)cc12` gave Nrf2 inh inactive and A549 viability inactive.
Screening Cc1ccc(NCCC(=O)c2cccs2)cc1C returned TCR activator inactive, Nrf2 inh inconclusive, Nrf2 ARE act 22.4µM, A-T KAP1 phos inactive, CCT chaperon mod inactive and A549 viability inactive.
For CCc1cccc(NC(=O)Cn2nc(-c3ccc(OC)cc3)ccc2=O)c1 the results were Nrf2 ARE act inactive and A549 viability inactive.
Screening O=C(NCc1ccc2c(c1)OCO2)c1cccc(S(=O)(=O)N2CCCCC2)c1 returned TCR activator inactive, Nrf2 inh 15µM, Nrf2 ARE act inactive, A-T KAP1 phos inactive, CCT chaperon mod inactive and A549 viability inactive.
Screening O=S(=O)(Nc1c(Br)cc(Br)c2cccnc12)C1CC1 returned Nrf2 inh inactive and A549 viability inactive.
Screening NC(=O)COC(=O)c1cc(-c2ccco2)nc2ccccc12 returned TCR activator inactive, Nrf2 inh inactive, Nrf2 ARE act 3.5µM, A-T KAP1 phos inactive, CCT chaperon mod inactive and A549 viability inactive.
Screening Cc1ccc(-c2cc3ncc4c(n3n2)-c2cc(Cl)ccc2OC4)cc1 returned Nrf2 inh inactive, Nrf2 ARE act inactive and A549 viability inactive.
For O=C(OCc1c(F)cccc1Cl)c1cnccn1 the results were TCR activator inactive, Nrf2 inh inactive, Nrf2 ARE act inactive, A-T KAP1 phos inactive, CCT chaperon mod -40.4 and A549 viability inactive.
Screening COc1ccc(-c2cc(C)no2)cc1S(=O)(=O)Nc1cccc(C(F)(F)F)c1 returned Nrf2 inh 18.4µM, Nrf2 ARE act inactive and A549 viability inactive.
Cc1ccc2oc(=O)n(CCNC(=O)Nc3ccccc3Cl)c2c1 was read as Nrf2 inh inactive, Nrf2 ARE act inactive and A549 viability inactive.
